# Results published in PubChem BioAssay (NCI).
# The panel holds about 83,000 compounds, 20% with a hit somewhere; the sample as a whole holds those more often.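 Results are percent growth after 48 hours of single-concentration exposure. 100 means growth as in untreated cells, lower positive values show inhibition; negative values down to -100 show cell death.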 Active and inactive are the calls of the source. How the source made its calls: active means growth percent below 10; inactive means the rest.
# System: MALME-3M melanoma
# Experiment: NCI-60 one-dose screen, 48 h (100 = growth as untreated, 0 = no growth, -100 = all killed)
# Details: 10 µM
row,SMILES,growth
1,Cc1ccc(C(=O)NCCCNc2nc(Nc3ccc(N4CCN(C)CC4)cc3)nc3ccsc23)cc1,-94.8% (active)
2,O=C(c1ccc(-n2c(=O)[nH]c3ccccc3c2=O)cc1)N1CCOCC1,97.5% (inactive)
3,O=S(=O)(c1ccc(Cl)cc1)c1nc(-c2ccccc2)oc1S(=O)(=O)c1ccc(Cl)cc1,91.8% (inactive)
4,Cc1ccc(C(C)C)cc1NC(=O)c1ccccc1N(C)C,88.3% (inactive)
5,COc1ccc2[nH]c(O)c(N=NC(=O)COc3ccc(NC(=O)Nc4ccc(Cl)c(Cl)c4)cc3)c2c1,-79.6% (active)
6,COc1cccc(-c2nn(-c3ccccc3)cc2-c2ccnc(NCCCNC(=O)Nc3ccc(F)cc3)c2)c1,-24.7% (active)
7,CN1CCN(c2ccc(Nc3nc(NCCCNC(=O)c4ccc(F)cc4)c4sccc4n3)cc2)CC1,-72.3% (active)
8,CC1(C)CC[C@]2(C(=O)Nc3ccccc3)CC[C@]3(C)C(=CC[C@@H]4[C@@]5(C)CC[C@H](N)C(C)(C)[C@@H]5CC[C@]43C)[C@H]2C1,83.7% (inactive)
9,C[C@H]1[C@H](C)CC[C@]2(COC(=O)CCC(=O)NCC#CCN3CCNCC3)CC[C@]3(C)C(=CC[C@@H]4[C@@]5(C)CCCNC(C)(C)[C@@H]5CC[C@]43C)[C@H]12,-38.7% (active)
10,O=C(Nc1ccncc1)c1ccc(-n2c(=O)[nH]c3ccccc3c2=O)cc1,96.3% (inactive)
11,Cc1ccc(C(C)C)cc1NC(=O)c1ccccc1O,9.96% (active)
12,CCCS(=O)(=O)c1oc(-c2ccc(F)cc2)nc1S(=O)(=O)c1ccc(F)cc1,-98.8% (active)
13,CN(C)c1cccc2c(S(=O)(=O)Nc3cccc(-c4csc(NC(=O)CCCCCN5CCN(c6cc7c(cc6F)C(=O)N(C6CCC(=O)NC6=O)C7=O)CC5)n4)c3)cccc12 (configuration not stated),87.1% (inactive)
14,CC(=C(c1ccc(OCCN2CCCCC2)cc1)c1ccc(OCCN2CCCCC2)cc1)c1ccccc1,-99.9% (active)
15,CC[C@@]1(O)C(=O)OCc2c1cc1n(c2=O)Cc2c-1nc1cc(F)c(C)c3c1c2[C@@H](N)CC3,-55.8% (active)
16,O=C(Cn1cc(CSc2nnc3oc4ccccc4n23)nn1)Nc1cccc(Cl)c1,72.8% (inactive)
17,C=C(C)[C@@H]1CC[C@]2(C(=O)OC)CC[C@]3(C)[C@H](CC[C@@H]4[C@@]5(C)CC[C@H](N)C(C)(C)[C@@H]5CC[C@]43C)[C@@H]12,-97.7% (active)
18,COc1ccc(-c2nc(S(=O)(=O)c3ccc(C)cc3)c(S(C)(=O)=O)o2)cc1,-95.5% (active)
19,CCN1CCN(c2ccc(NC(=O)Nc3ccc(-c4cc(C(=O)NC(C)C)c5ncccc5n4)cc3)cc2C(F)(F)F)CC1,-97.5% (active)

row,SMILES,growth
1,C=C[C@H]1[C@H](O[C@@H]2OC(CO)[C@@H](O)[C@H](O)C2OC(=O)c2c(O)cc(O)cc2-c2cccc(O)c2)OC=C2C(=O)OCC[C@H]21 (some centres not stated),92.6% (inactive)
2,COc1ccc(C(C)=C(c2ccc(OCCCN(C)C)cc2)c2ccc(OCCCN(C)C)cc2)cc1,-97% (active)
3,CC1(C)CC[C@]23CC[C@]4(C)[C@H](CC[C@@H]5[C@@]6(C)CC[C@H](N)C(C)(C)[C@@H]6CC[C@]54C)[C@H]2[C@H]1OC3=O,-95.9% (active)
4,CCN1CCN(c2ccc(NC(=O)Nc3ccc(-c4cc(C(=O)NC)c5ncccc5n4)cc3)cc2C(F)(F)F)CC1,-100% (active)
5,COc1ccc2[nH]c(O)c(N=NC(=O)c3cc(-c4ccc(C)cc4)nc4ccccc34)c2c1,103% (inactive)
6,O=C(Cn1cc(CSc2nnc3oc4ccccc4n23)nn1)Nc1ccc(Br)cc1,87.8% (inactive)
7,CN1CCN(c2ccc(Nc3nc(N4CCN(S(=O)(=O)c5ccc(F)cc5)CC4)c4sccc4n3)cc2)CC1,-97.9% (active)
8,COc1ccccc1NCc1ccc(CO)n1-c1ccc(C)cc1,98.4% (inactive)
9,CC(=C(c1ccc(OCCCN(C)C)cc1)c1ccc(OCCCN(C)C)cc1)c1ccccc1,-98.6% (active)
10,CN1CCN(c2ccc(Nc3nc(NCCCNC(=O)c4ccccc4)c4sccc4n3)cc2)CC1,46.1% (inactive)
11,CCCCCc1ccc(S(=O)(=O)N(C(C)=O)c2cc(-c3csc(N(C)C(C)=O)n3)ccc2N2CCN(C)CC2)cc1,-93.3% (active)
12,C=C1CC[C@H](C(=C)C)[C@H]2C=C(C)C(=O)C3=C(C(=O)[C@@](C)(O)C3)[C@H]12,-79.1% (active)
13,CC(=O)Nc1nc(-c2ccc(N3CCN(C)CC3)c(NS(=O)(=O)c3cccc4c(N(C)C)cccc34)c2)cs1,-35.6% (active)
14,CNC(=O)c1cccc(N2CCc3c2ccc(NC(=O)Nc2ccc(N4CCN(C)CC4)c(C(F)(F)F)c2)c3F)c1,-96.3% (active)
15,CN1CCN(c2ccc(Nc3nc(N4CCN(S(=O)(=O)c5ccc(Cl)cc5)CC4)c4sccc4n3)cc2)CC1,-97.6% (active)
16,CC1(C)CC[C@]2(C(=O)NCCCNCCCCNCCCN)CC[C@]3(C)C(=CC[C@@H]4[C@@]5(C)Cc6c([nH]c7ccccc67)C(C)(C)[C@@H]5CC[C@]43C)[C@H]2C1,85.3% (inactive)
17,C=CC(=O)Nc1nc(-c2cccc(NS(=O)(=O)c3cccc4c(N(C)C)cccc34)c2)cs1,-76.1% (active)
18,COC1CC(Cn2cc(COc3ccc4ccc(=O)oc4c3)nn2)C(OCc2ccccc2)C(OCc2ccccc2)C1OCc1ccccc1 (configuration not stated),106% (inactive)
